Columns and labels:
Conditions in all cases: Compound concentration 20.0 uM, Protein concentration 2.0 uM, Result type QC Liability
[1] = biological target: Tyrosine-protein kinase ABL1 (Homo sapiens) (UniProt P00519)
[2] = biological target: Cyclin-dependent kinase 2 (Homo sapiens) (UniProt P24941)
[3] = biological target: Casein kinase I isoform delta (Homo sapiens) (UniProt P48730)
[4] = biological target: Glycogen synthase kinase-3 beta (Homo sapiens) (UniProt P49841)
[5] = biological target: Mitogen-activated protein kinase 1 (Homo sapiens) (UniProt P28482)
Sequence of Mitogen-activated protein kinase 1 (Homo sapiens) (P28482 whole entry): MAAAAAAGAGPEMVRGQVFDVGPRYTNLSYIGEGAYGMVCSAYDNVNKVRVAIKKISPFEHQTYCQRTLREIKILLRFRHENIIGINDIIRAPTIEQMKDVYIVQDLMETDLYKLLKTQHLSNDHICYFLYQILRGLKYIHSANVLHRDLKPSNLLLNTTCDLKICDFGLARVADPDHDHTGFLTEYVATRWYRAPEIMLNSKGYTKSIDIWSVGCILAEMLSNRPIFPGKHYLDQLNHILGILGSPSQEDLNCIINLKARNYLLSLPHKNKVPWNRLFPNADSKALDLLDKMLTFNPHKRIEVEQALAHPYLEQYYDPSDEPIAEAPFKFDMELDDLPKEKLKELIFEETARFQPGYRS

[6] = biological target: T1, Aurora kinase A (Homo sapiens) (UniProt O14965)
T1 sequence (whole entry): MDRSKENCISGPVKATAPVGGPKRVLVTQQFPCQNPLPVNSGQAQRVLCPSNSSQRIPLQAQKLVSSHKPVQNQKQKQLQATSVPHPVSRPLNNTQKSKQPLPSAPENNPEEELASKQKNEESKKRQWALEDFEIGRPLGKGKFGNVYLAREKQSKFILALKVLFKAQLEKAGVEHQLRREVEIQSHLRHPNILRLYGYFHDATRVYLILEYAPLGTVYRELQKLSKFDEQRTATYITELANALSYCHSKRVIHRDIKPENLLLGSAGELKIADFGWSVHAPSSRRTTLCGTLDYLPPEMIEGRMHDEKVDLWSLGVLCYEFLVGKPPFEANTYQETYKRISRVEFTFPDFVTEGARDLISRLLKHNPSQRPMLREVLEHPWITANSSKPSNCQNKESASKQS

Sequence of Tyrosine-protein kinase ABL1 (Homo sapiens) (P00519 whole entry): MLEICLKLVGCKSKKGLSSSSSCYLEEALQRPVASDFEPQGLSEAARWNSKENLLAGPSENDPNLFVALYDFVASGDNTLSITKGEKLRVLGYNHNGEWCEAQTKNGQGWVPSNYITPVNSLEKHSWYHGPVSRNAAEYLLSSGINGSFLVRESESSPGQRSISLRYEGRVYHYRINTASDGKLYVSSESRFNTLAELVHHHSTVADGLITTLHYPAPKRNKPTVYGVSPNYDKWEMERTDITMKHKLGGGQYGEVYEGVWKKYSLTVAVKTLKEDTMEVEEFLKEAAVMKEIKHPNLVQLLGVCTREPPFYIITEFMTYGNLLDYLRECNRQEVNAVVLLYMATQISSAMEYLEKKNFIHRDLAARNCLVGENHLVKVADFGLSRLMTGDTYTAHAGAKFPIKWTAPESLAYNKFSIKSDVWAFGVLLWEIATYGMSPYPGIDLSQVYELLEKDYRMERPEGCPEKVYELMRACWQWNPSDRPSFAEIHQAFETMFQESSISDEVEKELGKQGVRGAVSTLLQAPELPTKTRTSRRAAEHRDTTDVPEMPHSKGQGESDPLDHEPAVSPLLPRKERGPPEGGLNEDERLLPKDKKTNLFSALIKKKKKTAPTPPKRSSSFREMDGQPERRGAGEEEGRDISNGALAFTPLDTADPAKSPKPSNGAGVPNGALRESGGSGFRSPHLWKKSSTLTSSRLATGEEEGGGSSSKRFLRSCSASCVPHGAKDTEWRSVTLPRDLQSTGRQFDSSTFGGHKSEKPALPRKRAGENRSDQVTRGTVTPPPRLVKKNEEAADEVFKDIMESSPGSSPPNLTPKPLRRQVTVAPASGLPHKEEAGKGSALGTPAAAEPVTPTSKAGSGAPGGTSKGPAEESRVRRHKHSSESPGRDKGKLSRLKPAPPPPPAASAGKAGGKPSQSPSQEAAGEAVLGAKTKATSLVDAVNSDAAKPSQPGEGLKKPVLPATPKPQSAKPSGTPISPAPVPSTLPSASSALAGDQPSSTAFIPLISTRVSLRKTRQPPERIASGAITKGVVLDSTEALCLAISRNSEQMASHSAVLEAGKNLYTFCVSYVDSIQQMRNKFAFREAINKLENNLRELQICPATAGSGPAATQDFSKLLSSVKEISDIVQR
Sequence of Casein kinase I isoform delta (Homo sapiens) (P48730 whole entry, looked up, canonical isoform): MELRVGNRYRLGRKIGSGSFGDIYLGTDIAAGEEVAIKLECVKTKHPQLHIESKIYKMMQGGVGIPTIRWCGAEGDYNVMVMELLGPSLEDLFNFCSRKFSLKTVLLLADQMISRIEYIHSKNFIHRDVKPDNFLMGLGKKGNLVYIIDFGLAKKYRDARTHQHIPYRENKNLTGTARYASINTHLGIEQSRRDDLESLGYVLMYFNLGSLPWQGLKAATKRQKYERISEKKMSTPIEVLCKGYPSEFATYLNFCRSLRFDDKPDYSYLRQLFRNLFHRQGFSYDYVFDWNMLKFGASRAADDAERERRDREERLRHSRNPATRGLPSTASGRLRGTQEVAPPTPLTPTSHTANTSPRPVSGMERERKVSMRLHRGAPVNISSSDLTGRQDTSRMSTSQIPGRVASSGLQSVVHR
Sequence of Glycogen synthase kinase-3 beta (Homo sapiens) (P49841 whole entry, looked up): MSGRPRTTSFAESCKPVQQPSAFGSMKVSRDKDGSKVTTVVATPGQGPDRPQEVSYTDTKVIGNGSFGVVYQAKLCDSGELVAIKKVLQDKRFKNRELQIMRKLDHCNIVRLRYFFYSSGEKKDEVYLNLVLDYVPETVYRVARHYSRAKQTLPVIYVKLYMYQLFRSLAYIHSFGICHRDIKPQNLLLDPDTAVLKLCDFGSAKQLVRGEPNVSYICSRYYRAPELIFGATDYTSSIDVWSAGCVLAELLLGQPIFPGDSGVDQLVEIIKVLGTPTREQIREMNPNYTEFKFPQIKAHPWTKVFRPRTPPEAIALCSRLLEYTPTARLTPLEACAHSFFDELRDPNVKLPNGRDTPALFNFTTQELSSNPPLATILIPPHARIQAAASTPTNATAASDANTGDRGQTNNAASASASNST

Compound | ΔTm [1] | ΔTm [2] | ΔTm [3] | ΔTm [4] | ΔTm [5] | ΔTm [6]
CNS(=O)(=O)c1ccc(N(C)C)c(Nc2ncnc3cc(OC)c(OC)cc23)c1 | 3.42 °C | -0.02 °C | 0.23 °C | -0.61 °C | 0.24 °C | -1.08 °C
CC[C@H](NC(=O)[C@H](C)NC)C(=O)N1C[C@@H](O)C[C@H]1Cc1c(-c2[nH]c3cc(F)ccc3c2C[C@@H]2C[C@H](O)CN2C(=O)[C@H](CC)NC(=O)[C@H](C)NC)[nH]c2cc(F)ccc12 | 0.09 °C | 0.28 °C | 1.26 °C | -0.88 °C | 0.38 °C | -1.51 °C
CN(C)C(=O)Cn1cc(-c2nc([C@@](C)(c3ccc(-c4cnc(N)nc4)cc3)C3CC3)no2)cn1 | 1.32 °C | 0.32 °C | 0.5 °C | -0.36 °C | 0.32 °C | 2.6 °C
CNc1oc(-c2cccc3ccccc23)nc1C#N | 0.54 °C | 0.95 °C | -0.04 °C | 0.49 °C | 0.02 °C | 0.57 °C
CC/C(=C(\c1ccccc1)c1ccc(OCCN(C)C)cc1)c1ccccc1 | -1.51 °C | -1.86 °C | 0.3 °C | -1.42 °C | -0.3 °C | -2.91 °C
Nc1c(CC(=O)O)cccc1C(=O)c1ccc(Br)cc1 | 1.3 °C | 0.36 °C | 0.21 °C | 0.59 °C | 0.2 °C | 0.08 °C
Cc1cc(OCCC(C)(C)O)cc(C)c1-c1ccc(F)c2c1CC[C@H]2Oc1ccc2c(c1)OC[C@H]2CC(=O)O | -2.63 °C | -3.73 °C | -1.62 °C | -4.17 °C | -8.53 °C | -3.22 °C
O=C(Nc1ccc(Cl)c(-c2ccccn2)c1)c1cccc(COc2ccc(Br)cc2CNCCO)c1 | 0.35 °C | -0.21 °C | 0.55 °C | -0.89 °C | -0.69 °C | -0.51 °C
CC(C)(O)c1coc(S(=O)(=O)NC(=O)Nc2c3c(cc4c2CCC4)CCC3)c1 | 0.65 °C | 1.24 °C | 0.37 °C | 0.29 °C | 0.43 °C | 0.25 °C
CC1(C)Oc2ncnc(N)c2N=C1c1ccc([C@H]2CC[C@H](CC(=O)O)CC2)cc1 | 0.89 °C | 0.57 °C | -0.19 °C | 0.61 °C | 0.18 °C | 0.25 °C
N#Cc1ccc(C#CC[C@@H](C#N)NC(=O)[C@H]2CCCCN2)cc1F | -0.48 °C | -0.17 °C | 0.45 °C | -0.17 °C | -0.62 °C | -0.01 °C
COc1ccccc1S(=O)(=O)Nc1ccc2c(c1)CN(C)C(=O)N2 | 0.09 °C | 1.13 °C | 0.79 °C | -0.57 °C | 0.21 °C | -0.1 °C
O=C(O)CCCCN(CCc1ccccc1OCc1ccc(CCc2ccccc2)cc1)Cc1ccc(C(=O)O)cc1 | -0.26 °C | 0.13 °C | -0.05 °C | -0.16 °C | -0.08 °C | -0.23 °C
O=C(Nc1ccc(C(O)(C(F)(F)F)C(F)(F)F)cc1)c1ccc(C(F)(F)F)cc1 | 0.76 °C | 1.61 °C | 1.47 °C | -0.34 °C | 0.19 °C | 0 °C
C[C@H](NC(=O)c1cnc2n1[C@](C)(Cc1ccc(C#N)cc1)C(=O)N2c1cc(Cl)c(F)c(Cl)c1)C(=O)NC1(c2ccccn2)CC1 | 0.04 °C | 0.07 °C | 0.77 °C | -3.42 °C | 10.2 °C | 0.19 °C
CCS(=O)(=O)c1cc2cc(C[C@](O)(CC(C)(C)c3ccc(F)cc3C(N)=O)C(F)(F)F)[nH]c2cn1 | 0.15 °C | 0.5 °C | 0.37 °C | -0.73 °C | 0.36 °C | 0.03 °C
N#Cc1ccc(C#CC[C@@H](C#N)NC(=O)[C@@H]2CCCCN2)cc1F | -0.78 °C | 0.23 °C | 0.14 °C | -0.69 °C | 0.24 °C | -0.05 °C
CCc1ccccc1C(=O)Nc1n[nH]c2c(C)c(F)c(C3C(C#N)=C(C)N(C)C(C)=C3C#N)cc12 | 0.41 °C | 1.35 °C | 0.67 °C | 8.17 °C | 0.38 °C | 5.56 °C
CCCCOc1c(C(=O)c2c(F)cc(C)cc2F)c[nH]c2nncc1-2 | 0.35 °C | 2.95 °C | 0.13 °C | 0.42 °C | 0.05 °C | 0.96 °C
CC(C)(O)c1cn(-c2ccc(-c3cccc(S(C)(=O)=O)c3)cc2)c(C(C)(C)c2ccccc2Cl)n1 | -1.7 °C | 0.08 °C | -0.27 °C | -0.99 °C | 0.15 °C | -3.66 °C
COc1cc2ncnc(N[C@H](C)c3ccccc3)c2cc1OC1CCN(S(C)(=O)=O)CC1 | 1.29 °C | 0.54 °C | 0.38 °C | 0.09 °C | 0.1 °C | 0.05 °C
CN(C)C/C=C/C(=O)Nc1ccc(C(=O)Nc2cccc(Nc3ncc(Cl)c(-c4c[nH]c5ccccc45)n3)c2)cc1 | 6.42 °C | 7.89 °C | -0.47 °C | 12.9 °C | -1.25 °C | 10.2 °C
COc1cc(Oc2nc(-c3ccc(NC(=O)C4CCOC4)cc3)nn3c(C)nc(C)c23)cc(OC)c1OC (configuration not stated) | 0.18 °C | 0.72 °C | 0.03 °C | -0.39 °C | 0.18 °C | 0.1 °C
COc1cc(C(=O)NC2CCN(C)CC2)ccc1Nc1ncc2c(n1)N(C1CCCC1)CC(F)(F)C(=O)N2C | 0.35 °C | 0.09 °C | 1.15 °C | -0.4 °C | 0.38 °C | 0.78 °C
CCCCCCCN(CCc1ccc(SC(C)(C)C(=O)O)cc1)C(=O)Nc1ccc(F)cc1F | 0.48 °C | 0 °C | 0.48 °C | -1.12 °C | -0.08 °C | -1.93 °C
CN(C)CCC[C@@]1(c2ccc(F)cc2)OCc2cc(C#N)ccc21 | 0.61 °C | 0.64 °C | -0.32 °C | -0.03 °C | 0.7 °C | -0.23 °C

Compound | ΔTm [1] | ΔTm [2] | ΔTm [3] | ΔTm [4] | ΔTm [5] | ΔTm [6]
O=C(O)c1ccc2c(c1)nc(NCc1ccccc1)c1ncncc12 | 0.29 °C | 1.34 °C | 0.62 °C | 1.21 °C | 0.05 °C | 1.85 °C
CCn1c(CNC(=O)c2nc(Cl)cnc2N)[n+](CC)c2ccc(C(=O)N(C)CCN(C)C)cc21 | 0.14 °C | 0.44 °C | 0.35 °C | -0.7 °C | 0.33 °C | -0.18 °C
CCCc1c(OCCCOc2ccc(OCC(=O)O)cc2)ccc(C(C)=O)c1O | 0.08 °C | -0.16 °C | 1.18 °C | -0.07 °C | -0.16 °C | -1.56 °C
CC(C)Nc1ncnc2cc(OCc3cccc([S@@](C)(=N)=O)c3)c(Br)cc12 | 2.87 °C | 0.49 °C | 1.35 °C | -0.51 °C | -0.37 °C | 4.25 °C
CN1CCN(c2ccc(/C=C(\C#N)c3ccccc3Br)cc2)CC1 | -0.04 °C | 0.19 °C | 0.85 °C | -0.47 °C | 0.11 °C | -1.83 °C
CN1C(=O)Cc2ccc(-c3ccc(C[C@@H](C#N)NC(=O)[C@H]4N[C@@H]5CC[C@H]4C5)c(F)c3)cc21 | 0.24 °C | 0.52 °C | 0.41 °C | 0.41 °C | 0.5 °C | 0.8 °C
CC(=O)Nc1ncc(CN2CCC[C@H](Cc3cc(C)nc(C)c3)C2)s1 | 0.26 °C | -0.34 °C | -0.41 °C | -0.15 °C | 0.35 °C | 0.39 °C
Cc1cc(-c2nc(-c3ccc(OC(F)(F)F)cc3)no2)nn1Cc1ccnc(N2CCN(C3CC3)CC2)c1 | 0.32 °C | 0.39 °C | -1.88 °C | -5.07 °C | 0.34 °C | -3.42 °C
Fc1ccc(-c2nc(-c3c(F)cccc3F)[nH]c2-c2ccncc2)cc1 | 4.45 °C | 1.7 °C | 6.41 °C | 7.77 °C | 0.52 °C | -0.55 °C
CC[C@@H](CO)Nc1nc(Nc2cccc(NC(=O)C(C)(C)C)c2)ncc1F | 1.74 °C | 1.9 °C | 0.38 °C | 3.34 °C | 0.54 °C | 9.07 °C
CC(=O)c1c(C)c2cnc(Nc3ccn(C)n3)nc2n(C2CCCC2)c1=O | -0.44 °C | -0.29 °C | -0.59 °C | 2.32 °C | 0.48 °C | 0.47 °C
CSc1ccc(C(=O)/C=C/c2cc(C)c(OC(C)(C)C(=O)O)c(C)c2)cc1 | 1.1 °C | 0.59 °C | 0.61 °C | 0.69 °C | 0.07 °C | 4.96 °C
CN[C@@H](C)C(=O)N[C@H](C(=O)N1CCC[C@H]1C(=O)N[C@H]1c2ccccc2C[C@H]1OCC#CC#CCO[C@@H]1Cc2ccccc2[C@@H]1NC(=O)[C@@H]1CCCN1C(=O)[C@@H](NC(=O)[C@H](C)NC)C1CCCCC1)C1CCCCC1 | 0.18 °C | -0.48 °C | 0.49 °C | -1.17 °C | 0.11 °C | -1.88 °C
CCS(=O)(=O)Nc1cccc(Oc2cc(F)cc(Nc3ccc(I)cc3F)c2NS(=O)(=O)C2CC2)c1 | 1.05 °C | 0.19 °C | 0.44 °C | 2.25 °C | -1.88 °C | 0.23 °C
O=C(Nc1ccc(N2CCC(C(=O)N3CCOCC3)CC2)cc1)c1cnc(Oc2ccccc2)nc1 | 0.2 °C | 0.87 °C | 0.06 °C | -0.13 °C | 0.13 °C | -0.24 °C
N#Cc1c(SCc2csc(-c3ccc(Cl)cc3)n2)nc(N2CCCC2)c(C#N)c1-c1ccc(OCCO)cc1 | -0.51 °C | 0.34 °C | -2.01 °C | 0 °C | 4.1 °C | -0.18 °C
CC(=O)N1CCN([C@H]2CCC[C@@H](NC(=O)c3cc4c(F)ccc(C)c4[nH]3)C2)CC1 | 0.29 °C | 0.89 °C | 0.05 °C | -0.56 °C | 0.42 °C | -0.61 °C
O=C(O)c1cc(-c2ccccc2)ccc1O | 0.56 °C | 0.7 °C | 0.85 °C | -0.32 °C | 0.04 °C | 0.05 °C
CCCCC[C@H](O)/C=C/[C@H]1[C@H](O)CC(=O)[C@@H]1CCCCCCC(=O)O | 0.19 °C | 0.43 °C | 0.1 °C | -0.48 °C | 0.29 °C | -0.09 °C
Nc1ncnc2c1c(I)cn2[C@@H]1O[C@H](CO)[C@@H](O)[C@H]1O | 2.09 °C | 6.73 °C | 5.26 °C | 2.65 °C | 1.65 °C | 2.13 °C
CNC(=O)COc1cc2cc(Nc3nc(N4CCC(C(=O)N(C)C)CC4)ncc3Cl)cc(OC)c2n(C)c1=O | -0.18 °C | -0.4 °C | 0.17 °C | -0.71 °C | 0.01 °C | -0.26 °C
CC(C)C[C@H](NC(=O)[C@@H](O)[C@H](N)Cc1ccccc1)C(=O)O | -0.05 °C | 1.32 °C | 0.13 °C | 0.33 °C | 0.15 °C | -0.07 °C
COc1cc(F)ccc1-c1cc(Nc2cc(CS(C)(=N)=O)ccn2)ncc1F (configuration not stated) | 5.35 °C | 5.7 °C | 1.19 °C | 11 °C | 0.27 °C | 6.53 °C
N#Cc1cccc(-c2c[nH]c3ncnc(N4CCOCC4)c23)c1 | 1.39 °C | 1.88 °C | 0.56 °C | 4.32 °C | 0.64 °C | 4.35 °C
COc1cc(C(=O)O)ncc1C#Cc1ccccc1NS(=O)(=O)c1cccc2c(N(C)C)ccnc12 | 0.14 °C | -0.3 °C | 0.08 °C | -0.76 °C | 0.42 °C | 0.72 °C
CCOC(=O)/N=C(\N)c1ccc(OCc2cccc(COc3ccc(C(C)(C)c4ccc(OC(=O)OCC)cc4)cc3)c2)cc1 | 0.03 °C | -3.47 °C | -11.2 °C | -4.21 °C | -11.6 °C | -7.28 °C

Source: ChEMBL document CHEMBL5308504, “Tm Shift (DSF) assay results for EUbOPEN Chemogenomics Library” (2023)
